Source: PubChem (National Center for Advancing Translational Sciences (NCATS))
A selection: hits, their analogues and other compounds. The true share with any hit is near 17%.
DT40 TDP1 no CPT: qHTS for Inhibitors of human tyrosyl-DNA phosphodiesterase 1 (TDP1): qHTS in cells in absence of CPT. DT40 Tdp1-/- hTDP1 cells, no CPT, ATP luminescence, 48 h. Potency, µM (top dose mostly 46.2 µM), without a hit: at the highest dose activity change, negative = growth inhibition, most hits filed as inhibitors. hit rate 15% among 420,000; also: % is scaled to controls: 0 for no effect and ±100 for the full control effect; nearly all actives have a fitted effect of over 55% in size
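Chicken DT40 Tdp1-/- cells stably complemented with human TDP1 were seeded at 400 cells/well with DMSO in place of 20 nM camptothecin. After compound pinning, cells grew at least 48 hr at 37 °C; viability read by CellTiter-Glo luminescence.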
HT1080NT lethal: kills 2HG-producing HT-1080-NT fibrosarcoma cells | AID 686970 | Potency, µM (titrated, usually from 46.1 µM), without a hit: at the highest dose activity, negative = less viability, most hits filed as cytotoxic | HT-1080-NT fibrosarcoma viability, CellTiter-Glo ATP luminescence, 48 h | hit rate 1.6% among 360,000;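 also: NT is the 2HG producing partner of a matched IDH1 knockdown line; 0% = DMSO-treated cells and -100% = media-only wells without cells; nearly all actives have a fitted effect of over 55% in size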
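Luminescent CellTiter-Glo readout after 48 hours of compound exposure at 37 degrees C defined viability of HT-1080-NT cells. Activity was normalized to DMSO wells and cell-free media wells; concentration-response curves were fitted and assigned curve classes.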
HepG2 viability: HepG2 cytotoxicity, counter-screen for TGF-b inhibitors | HepG2 CAGA-GFP viability, ATP luminescence, 18 h | Potency, µM (titrated, usually from 46.1 µM), for the others: top-dose activity change, negative = cytotoxicity, usual class: cytotoxic | hit rate 0.76% among 410,000
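HepG2 CAGA-GFP cells (1000/well, DMEM with 1% FBS) received compound, then TGF-beta at 500 pg/mL final, and were incubated 18 hours at 37 degrees C. Viability was read by CellTiter-Glo luminescence. Media-only wells were set as complete cell-killing and DMSO as no toxicity.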
DT40 TDP1 CPT: growth inhibition of DT40 Tdp1-/-;hTDP1 cells with camptothecin (screen for TDP1 inhibitors) | AID 686979 | hit rate 12% among 420,000 | Potency, µM (titrated, usually from 46.2 µM), for the others: at the highest dose activity change, negative = growth inhibition, actives largely listed as inhibitors | chicken DT40 Tdp1-/-;hTDP1 cells + 20 nM CPT, ATP luminescence, 48 h; also: % is scaled to controls: 0 for no effect and ±100 for the full control effect; nearly all actives have a fitted effect of over 55% in size
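Cell growth measured by CellTiter-Glo luminescence after a minimum 48 h, 37 C compound exposure with 20 nM CPT in Tdp1-knockout DT40 cells stably expressing hTDP1, seeded 400/well; qHTS titration format.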
HT1080 IDH1KD tx: HT-1080 IDH1 knockdown cell toxicity (counter line); HT-1080 IDH1 knockdown viability, ATP luminescence, 48 h; Potency, µM (titrated, usually from 46.1 µM), for the others: at the highest dose activity, negative = toxicity, usual class: cytotoxic; hit rate 2% among 360,000; AID 686971;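 also: 0% = DMSO wells and -100% = cell-free medium wells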
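CellTiter-Glo luminescence after 48 h compound exposure at 37 degrees C of IDH1-knockdown HT-1080 cells in 5% FBS RPMI. %Activity scaled between DMSO wells and cell-free media wells, with curves fitted and assigned curve classes.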
TGFb SMAD3 inh: inhibitors of TGF-b signaling | HepG2 CAGA-GFP TGF-b/SMAD3 reporter, GFP fluorescence, 18 h; TGF-beta stimulated, 500 pg/mL final | Potency, µM (top dose mostly 46.1 µM), for inactives: top-dose activity, negative = inhibition, actives largely listed as inhibitors | hit rate 1.2% among 410,000 | AID 588855; also: % is scaled to controls: 0 for no effect and ±100 for the full control effect; nearly all actives have a fitted effect of over 65% in size
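Inhibition was scored as loss of TGF-beta-induced (500 pg/mL final, 18 hours, 37 degrees C) GFP in HEPG2 cells carrying a CAGA-GFP reporter, in DMEM with 1% FBS. Well GFP was summed per cell; Activity was normalised to unstimulated and stimulated DMSO wells, then concentration-response fitting.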
An asterisk follows results filed as active; ? = inconclusive; nt = not tested or not shown; ! = not confirmed by another sample. Calls follow the shape of the dose curve; as a rule, active = well fitted curve in the direction sought with a large enough effect; inconclusive = small, poorly fitted or top-dose-only effect, or another doubt; inactive = no such curve, though single readings can be large; an effect the other way counts as inactive or inconclusive. Potency is read from the fitted curve at half-maximal effect.

SMILES | DT40 TDP1 no CPT | HT1080NT lethal | HepG2 viability | DT40 TDP1 CPT | HT1080 IDH1KD tx | TGFb SMAD3 inh
CCN(CC)S(=O)(=O)c1ccc2oc(C(=O)NCc3ccc(C)cc3)c(C)c2c1 | ? | -21% | -29% | ? | ? | -4%
Cc1c(C(=O)N2CC3CCC2C3)sc2ncnc(NCCc3c[nH]c4ccccc34)c12 (stereo not drawn) | 23µM* | nt | nt | ? | nt | nt
Cc1cccc(NC(=O)C(C)OC(=O)c2ccccc2NS(=O)(=O)c2cc(C)c(C)c([N+](=O)[O-])c2)c1 (stereo not drawn) | ? | -4% | -20% | 16µM* | -5% | ?
COc1ccc(N2CC(NC(=O)c3ccco3)CC2=O)cc1OC (stereo not drawn) | -2% | nt | 0% | -17% | nt | 2%
CCN(CC)S(=O)(=O)c1ccc(C)c(NC(=S)Nc2cccc(S(=O)(=O)N3CCCCCC3)c2)c1 | 23µM* | -1% | 3% | ? | ? | ?
Cc1ccc(C(=O)OCC(=O)NC(=O)NCc2ccccc2)cc1C | 12% | 1% | 1% | 2% | 2% | 8%
CCCOC(=O)Nc1ccc(S(=O)(=O)Nc2ncccn2)cc1 | -2% | 0% | -18% | 0% | 2% | 6%
Cc1cc(NC(=O)CCCN2C(=O)c3cccc4cccc(c34)C2=O)no1 | -11% | ? | 0% | 1% | ? | 14%
COCCN(Cc1nc2ccccc2c(=O)[nH]1)C(=O)COc1cccc(C(C)=O)c1 | -6% | -18% | -5% | -11% | -13% | -7%
O=C(CC1SC(=O)N(c2ccccc2)C1=O)Nc1ccc(Br)cc1 (stereo not drawn) | 5.8µM* | 12% | -1% | 2.6µM* | 7% | -21%
CC(=O)C1=C(OC(=O)C(C)C)c2ccccc2S(=O)(=O)N1Cc1ccccc1 | ? | nt | -5% | ? | nt | -6%
O=[N+]([O-])c1ccc(N2CCN(C(=S)NC3CCCCC3)CC2)cc1 | 9.2µM* | -12% | -21% | 16µM* | -21% | -12%
COc1ccc(F)cc1S(=O)(=O)NCC(c1ccco1)S(=O)(=O)c1ccc(F)cc1 (stereo not drawn) | ? | nt | -56% | ? | nt | ?
COc1ccccc1N(CC(O)COc1ccc(C)cc1)S(=O)(=O)c1ccccc1 (stereo not drawn) | ? | 4% | 2% | -5% | -2% | ?
O=C(NCC1(c2ccccc2)CCCC1)C(=O)NCC1(c2ccccc2)CCCC1 | -30% | 12% | 2% | -1% | 7% | 6%
CCOc1ccc(CNCc2c(C(=O)O)c(C)n(Cc3ccc(C)cc3)c2C)cc1 | 18µM* | nt | -3% | ? | nt | -2%
Cc1c(C(=O)OC/C(O)=C(\C#N)c2nc3ccccc3[nH]2)oc2ccccc12 | -20% | ? | -56% | 6% | ? | 13µM*
Cc1cccc(C)c1NC(=O)c1nc(S(C)(=O)=O)ncc1N(Cc1ccc(F)cc1)Cc1ccco1 | ? | nt | -18% | ? | nt | -16%
CCOC(=O)c1cnc2ccccc2c1Nc1cccc(OC)c1 | 16µM* | nt | -11% | ? | nt | -13%
CCc1nc(SCC(=O)Nc2cc(C)on2)c2c(C)c(C)sc2n1 | -7% | -9% | 1% | -29% | 3% | -5%
COCCNC(=O)CSc1c2c(nc3ccc(Cl)cc13)CCCC2 | ? | -21% | -47% | 16µM* | -29% | -15%
O=C(Nc1nnc(C2=COCCO2)o1)c1ccc(F)cc1 | ? | 0% | -13% | ? | -20% | 15%
COC(=O)c1cccc(C23CC4(C2)[C@H](CN(Cc2ccc(C(F)(F)F)cc2)[C@@H]4c2ccccc2)C3c2ccccc2)c1 (stereo partly drawn) | 16µM* | -5% | -4% | 29µM* | -18% | 3%
Cc1cc(C)cc(NC(=O)C2CCCN(c3nnc(C)c4c(C)n(-c5ccccc5)nc34)C2)c1 (stereo not drawn) | 15µM* | nt | -16% | 23µM* | nt | -8%
Cc1ccc(CC(=O)Nc2ccc(S(=O)(=O)Nc3ncccn3)cc2)cc1 | 25% | 2% | 1% | 45% | 4% | 0%
SMILES | DT40 TDP1 no CPT | HT1080NT lethal | HepG2 viability | DT40 TDP1 CPT | HT1080 IDH1KD tx | TGFb SMAD3 inh
CCCCC(=O)N(c1ccc2oc(C)c(C(C)=O)c2c1)S(=O)(=O)c1ccc(F)cc1C | 10µM* | nt | -12% | 15µM* | nt | -24%
CC(OC(=O)/C=C/c1ccccc1)C(=O)Nc1cccc(C#N)c1 (stereo not drawn) | 16µM* | ? | -6% | 16µM* | -23% | -28%
Cc1ccc(S(=O)(=O)/C(C#N)=C/c2c(N3CCN(Cc4ccccc4)CC3)nc3ccccn3c2=O)cc1 | -8% | 13% | 2% | -25% | 14% | 4%
Cc1nc2ccc(NC(=O)c3oc4ccc(F)cc4c3C)cc2s1 | 9% | 0% | -5% | -5% | 1% | -2%
CCN(CC)C(=O)c1sc2nc(-c3ccccn3)[nH]c(=O)c2c1C | 12µM* | -11% | 10% | 23µM* | -16% | 4%
CNc1nc2ccccc2n1/N=C/c1cccc(OC)c1OC | 21µM* | -1% | -25% | ? | -28% | 3%
COc1ccc(C(=O)N/N=C/c2sc3ccccc3c2O)cc1 | 3.7µM* | ? | -28% | 2.6µM* | ? | 0%
C#CCOc1ccccc1CNc1ccccc1 | -24% | -2% | -5% | -7% | -1% | -2%
FC(F)(F)c1ccnc(Sc2n[nH]c(C(F)(F)F)n2)c1 | ? | -5% | -7% | -26% | -8% | -3%
CC12CCC(=O)C=C1CCC1C2C(O)CC2(C)C1CCC2(O)C(=O)CO (stereo not drawn) | ? | 22% | -43% | -15% | -6% | -1%
CN(Cc1ccco1)c1ncnc2ccc(-c3ccc4c(c3)OCO4)cc12 | 16µM* | nt | -19% | 18µM* | nt | -5%
CCOC(=O)c1sc2nc(CC(=O)OC)nc(NCCN(CC)CC)c2c1C | -30% | -4% | -76% | -21% | -11% | 3%
O=C1Cc2cc(O)ccc2O1 | -12% | 0% | -6% | -6% | -3% | 8%
